PubChem BioAssay (Tox21)
Records with an inconclusive call do not appear. Active and inactive are the calls of the source. The call rests on the fitted dose curve; in most records, active means well fitted curve in the direction sought with a large enough effect in the repeat runs; inconclusive means weak or mixed curves; inactive means no such curve, though single readings can be large; an effect the other way counts as inactive or inconclusive.

Experiments:
[1] = qHTS RealTime-Glo MT Cell Viability Assay in HepG2 cells - 24 hour (AID 1224867); further: nearly all actives have a fitted effect of over 50% in size
How it was run: (§1)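 Luminescence read-out: viable HepG2 cells reduce a prosubstrate to a NanoLuc substrate, giving a signal proportional to live cell number. Reads taken at 0, 8, 16, 24, 32 and 40 h of compound exposure at 37 C.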

[2] = qHTS RealTime-Glo MT Cell Viability Assay in HepG2 cells - 40 hour (AID 1224870); further: nearly all actives have a fitted effect of over 50% in size
How it was run: (§2)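 Real-time viability: cells seeded at 600 per well together with NanoLuc and cell-permeant prosubstrate, compounds added after 5 h incubation. Luminescence tracked at 0, 8, 16, 24, 32 and 40 h of exposure.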

[3] = A CellTox Green Cytotoxicity Assay to monitor cytotoxicity in HEK293 cells - 40 hour (AID 1224871); further: nearly all actives have a fitted effect of over 45% in size
How it was run: (§3)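 HEK293 cells, 600/well, were preincubated 5 hours and then exposed to compounds at 37 C for up to 40 hours. A cell-impermeant cyanine dye staining dead-cell DNA was read by fluorescence at 0, 8, 16, 24, 32 and 40 h time points.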

[4] = qHTS RealTime-Glo MT Cell Viability Assay in HepG2 cells - 8 hour (AID 1224873); further: nearly all actives have a fitted effect of over 55% in size
How it was run: as §2

[5] = qHTS RealTime-Glo MT Cell Viability Assay in HEK293 cells - 40 hour (AID 1224874); conditions: RealTime-Glo luminescence, active compounds read low; further: nearly all actives have a fitted effect of over 50% in size
How it was run: (§4)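 600 cells/well were plated with the nonlytic NanoLuc/prosubstrate reagent, pre-incubated 5 h, then given 23 nL of compound in DMSO. Incubation at 37 C for 40 h, with luminescence from viable-cell-reduced substrate read repeatedly from 0 h.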

[6] = A CellTox Green Cytotoxicity Assay to monitor cytotoxicity in HEK293 cells - 24 hour (AID 1224875); further: series mostly up to about 77 µM; nearly all actives have a fitted effect of over 45% in size
How it was run: as §3

[7] = A CellTox Green Cytotoxicity Assay to monitor cytotoxicity in HepG2 cells - 16 hour (AID 1224876); further: nearly all actives have a fitted effect of over 45% in size
How it was run: (§5)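 HepG2 cells, 600/well, preincubated 5 h with CellTox Green dye, then exposed to Tox21 compounds in DMSO at 37 C for up to 40 h. Dead-cell DNA fluorescence read at the indicated time point.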

[8] = qHTS RealTime-Glo MT Cell Viability Assay in HepG2 cells - 32 hour (AID 1224877); further: nearly all actives have a fitted effect of over 55% in size
How it was run: as §1

[9] = A CellTox Green Cytotoxicity Assay to monitor cytotoxicity in HepG2 cells - 24 hour (AID 1224878); further: nearly all actives have a fitted effect of over 45% in size
How it was run: as §5

[10] = A CellTox Green Cytotoxicity Assay to monitor cytotoxicity in HepG2 cells - 40 hour (AID 1224879); further: nearly all actives have a fitted effect of over 40% in size
How it was run: as §5

[11] = qHTS RealTime-Glo MT Cell Viability Assay in HEK293 cells - 0 hour (AID 1224880)
How it was run: as §4

[12] = A CellTox Green Cytotoxicity Assay to monitor cytotoxicity in HEK293 cells - 32 hour (AID 1224881); further: nearly all actives have a fitted effect of over 40% in size
How it was run: as §3

[13] = A CellTox Green Cytotoxicity Assay to monitor cytotoxicity in HepG2 cells - 0 hour (AID 1224882); further: nearly all actives have a fitted effect of over 35% in size
How it was run: as §5

[14] = A CellTox Green Cytotoxicity Assay to monitor cytotoxicity in HepG2 cells - 32 hour (AID 1224883); further: nearly all actives have a fitted effect of over 50% in size
How it was run: as §5

[15] = A CellTox Green Cytotoxicity Assay to monitor cytotoxicity in HEK293 cells - 8 hour (AID 1224884); further: nearly all actives have a fitted effect of over 35% in size
How it was run: as §3

[16] = qHTS RealTime-Glo MT Cell Viability Assay in HepG2 cells - 16 hour (AID 1224885); further: nearly all actives have a fitted effect of over 50% in size
How it was run: as §1

[17] = qHTS RealTime-Glo MT Cell Viability Assay in HEK293 cells - 16 hour (AID 1224872)
How it was run: (§6)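 Nonlytic real-time viability readout: viable cells convert prosubstrate to NanoLuc substrate, giving luminescence proportional to live cell number. HEK293, 600 cells/well, compound added after 5 h, continuous culture at 37 C.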

[18] = qHTS RealTime-Glo MT Cell Viability Assay in HEK293 cells - 24 hour (AID 1224886)
How it was run: as §6

[19] = A CellTox Green Cytotoxicity Assay to monitor cytotoxicity in HEK293 cells - 0 hour (AID 1224869); further: nearly all actives have a fitted effect of over 50% in size
How it was run: as §3
On the % scale 0 is the no-effect control and ±100 the full control effect.

Cc1nnc(C(=O)NC(C)(C)c2nc(C(=O)NCc3ccc(F)cc3)c(O)c(=O)n2C)o1
inactive: outcome [1] | outcome [2] | Potency [3] | outcome [4] | max response [5] 21.7% | Potency [6] | Potency [7] | outcome [8] | Potency [9] | Potency [10] | Potency [11] | Potency [12] | Potency [13] | Potency [14] | Potency [15] | outcome [16]

CC(=O)SC[C@@H](C)C(=O)N1CCC[C@H]1C(=O)N[C@@H](Cc1ccccc1)C(=O)O
inactive: outcome [1] | outcome [2] | Potency [3] | outcome [17] | outcome [4] | max response [5] 3.03% | outcome [8] | Potency [9] | Potency [10] | Potency [11] | Potency [13] | Potency [14] | Potency [15] | outcome [16] | outcome [18]

CC(=O)Nc1ccc(S(=O)(=O)Nc2cc(C)on2)cc1
inactive: outcome [1] | outcome [2] | Potency [3] | outcome [4] | max response [5] 0.358% | Potency [6] | Potency [7] | outcome [8] | Potency [9] | Potency [10] | Potency [11] | Potency [12] | Potency [13] | Potency [14] | Potency [15] | outcome [16] | outcome [18]

COc1ccc(Cl)cc1C
inactive: outcome [1] | outcome [19] | Potency [3] | outcome [4] | Potency [6] | Potency [7] | outcome [8] | Potency [9] | Potency [10] | Potency [11] | Potency [13] | Potency [14] | Potency [15] | outcome [16] | outcome [18]

CCCCCC(CC)OC(=O)CCCOc1ccc(Cl)cc1Cl (stereo not drawn)
inactive: outcome [1] | outcome [19] | outcome [2] | Potency [3] | outcome [17] | max response [5] 2.48% | Potency [6] | outcome [8] | Potency [9] | Potency [10] | Potency [11] | Potency [13] | Potency [14] | Potency [15] | outcome [18]

N=C(N)N
inactive: outcome [1] | outcome [2] | Potency [3] | outcome [4] | max response [5] -0.588% | Potency [7] | outcome [8] | Potency [10] | Potency [11] | Potency [13] | Potency [14] | outcome [16] | outcome [18]

Cc1ccc(NC(N)=O)cc1
inactive: outcome [1] | outcome [19] | outcome [2] | Potency [3] | outcome [17] | outcome [4] | max response [5] 11.1% | Potency [7] | outcome [8] | Potency [9] | Potency [10] | Potency [11] | Potency [12] | Potency [13] | Potency [14] | Potency [15] | outcome [16] | outcome [18]

O=Cc1ccccc1S(=O)(=O)O
inactive: outcome [1] | Potency [3] | outcome [17] | outcome [4] | max response [5] 7.86% | Potency [7] | outcome [8] | Potency [9] | Potency [10] | Potency [11] | Potency [12] | Potency [13] | Potency [14] | Potency [15] | outcome [16] | outcome [18]

CC(C)OC(=O)C(C(=O)OC(C)C)=C1SC=CS1
inactive: outcome [1] | outcome [2] | Potency [3] | outcome [4] | Potency [6] | outcome [8] | Potency [9] | Potency [11] | Potency [12] | Potency [13] | Potency [14] | Potency [15] | outcome [16]

CCCCCCCCCCCCCCBr
inactive: outcome [1] | outcome [19] | outcome [2] | Potency [3] | outcome [17] | outcome [4] | max response [5] -1.85% | Potency [6] | Potency [7] | outcome [8] | Potency [10] | Potency [11] | Potency [12] | Potency [13] | Potency [14] | Potency [15] | outcome [16] | outcome [18]

O=C(CCBr)N1CCN(C(=O)CCBr)CC1
inactive: outcome [1] | outcome [19] | Potency [3] | outcome [17] | outcome [4] | max response [5] 1.87% | Potency [6] | Potency [7] | outcome [8] | Potency [10] | Potency [11] | Potency [12] | Potency [13] | Potency [14] | Potency [15] | outcome [16] | outcome [18]

COCCCOc1cc(C[C@@H](C[C@H](N)[C@@H](O)C[C@H](C(=O)NCC(C)(C)C(N)=O)C(C)C)C(C)C)ccc1OC
inactive: outcome [1] | outcome [19] | Potency [3] | outcome [4] | max response [5] 2.37% | Potency [7] | outcome [8] | Potency [9] | Potency [10] | Potency [11] | Potency [12] | Potency [13] | Potency [14] | Potency [15] | outcome [16] | outcome [18]

CC[N+](C)(CC)CC
inactive: outcome [1] | outcome [19] | Potency [3] | outcome [17] | outcome [4] | max response [5] 13.2% | Potency [6] | Potency [7] | outcome [8] | Potency [9] | Potency [10] | Potency [11] | Potency [12] | Potency [13] | Potency [14] | Potency [15] | outcome [16] | outcome [18]

c1cc2ccc3ccc4ccc5cccc6c(c1)c2c3c4c56
inactive: activity change, negative = cytotoxicity [1] -0.157% [at 2.72 µM] | cytotoxicity [19] -4.63% [at 2.72 µM] | activity change, negative = cytotoxic [2] -2.6% [at 2.72 µM] | cytotoxicity increase [3] -13.8% [at 2.72 µM] | viability change, negative = cytotoxic [4] 0.803% [at 2.72 µM] | max response [5] 1.82% | activity change [6] -12.1% [at 2.72 µM, active compounds read high] | cytotoxicity increase [7] -15.3% [at 2.72 µM] | activity change, negative = cytotoxic [8] -3.43% [at 2.72 µM] | cytotoxicity [9] -19.8% [at 2.72 µM] | cytotoxicity increase [10] -16.7% [at 2.72 µM] | activity change, negative = cytotoxicity [11] -3.02% [at 2.72 µM] | cytotoxicity increase [12] -14.8% [at 2.72 µM] | cytotoxicity [13] -21.2% [at 2.72 µM] | cytotoxicity increase [14] -14.8% [at 2.72 µM] | cytotoxicity increase [15] -10.4% [at 2.72 µM] | activity change, negative = cytotoxic [16] 0.567% [at 2.72 µM] | activity change, negative = cytotoxicity [18] 0.461% [at 2.72 µM]

O=C(O)CCCCCCCCCC(=O)O
inactive: outcome [1] | outcome [2] | Potency [3] | outcome [17] | outcome [4] | max response [5] 0.0039% | Potency [6] | Potency [7] | outcome [8] | Potency [9] | Potency [10] | Potency [11] | Potency [12] | Potency [13] | Potency [14] | Potency [15] | outcome [16] | outcome [18]

N#Cc1cc(NC(=O)C(=O)O)c(Cl)c(NC(=O)C(=O)O)c1
inactive: outcome [1] | outcome [19] | Potency [3] | outcome [17] | outcome [4] | max response [5] -0.333% | Potency [6] | Potency [7] | outcome [8] | Potency [9] | Potency [11] | Potency [13] | Potency [14] | Potency [15] | outcome [16] | outcome [18]

NCC1CCC(C(=O)Oc2ccc(CCC(=O)O)cc2)CC1 (stereo not drawn)
inactive: outcome [1] | outcome [2] | Potency [3] | outcome [17] | outcome [4] | max response [5] 8.81% | Potency [6] | Potency [7] | outcome [8] | Potency [9] | Potency [11] | Potency [12] | Potency [13] | Potency [14] | Potency [15] | outcome [16] | outcome [18]

CNC(C)=O
inactive: outcome [1] | outcome [2] | Potency [3] | outcome [4] | max response [5] -0.0492% | Potency [6] | Potency [7] | outcome [8] | Potency [9] | Potency [10] | Potency [11] | Potency [12] | Potency [13] | Potency [14] | Potency [15] | outcome [16] | outcome [18]

CCCCCCCCCCCCCCCC/C=C/C1CC(=O)OC1=O (stereo not drawn)
inactive: outcome [1] | outcome [19] | outcome [2] | Potency [3] | outcome [17] | outcome [4] | max response [5] -0.0124% | Potency [7] | outcome [8] | Potency [9] | Potency [10] | Potency [11] | Potency [12] | Potency [13] | Potency [14] | Potency [15] | outcome [16] | outcome [18]

O=C(OOC(=O)c1ccccc1)c1ccccc1
inactive: outcome [1] | outcome [19] | outcome [2] | Potency [3] | outcome [4] | Potency [6] | outcome [8] | Potency [9] | Potency [10] | Potency [12] | Potency [13] | Potency [14] | Potency [15] | outcome [16]

O=C[C@@H](O)[C@H](O)[C@H](O)CO
inactive: outcome [1] | outcome [2] | Potency [3] | outcome [17] | outcome [4] | max response [5] -1.95% | Potency [6] | outcome [8] | Potency [9] | Potency [10] | Potency [11] | Potency [12] | Potency [13] | Potency [14] | Potency [15] | outcome [16] | outcome [18]

CCN(CC)CC(=O)Oc1ccc(NC(C)=O)cc1
inactive: outcome [1] | outcome [19] | outcome [2] | Potency [3] | outcome [4] | Potency [6] | Potency [7] | outcome [8] | Potency [9] | Potency [10] | Potency [11] | Potency [12] | Potency [13] | Potency [14] | Potency [15] | outcome [16]
